Our source for the outcome, potentiation and inhibition values is PubChem BioAssay.

For some of these results: Results with a measured potency or affinity are listed apart. Active and inactive are the calls of the source.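 How the source made its calls, unless noted: active means primary screen hit whose fluorescence ratio, in both repeats, exceeds the weak agonist control mean by 3 SD; inactive means the rest.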

For assay [1], the system named is TRPC4 beta (transient receptor potential cation channel C4), mouse. The experiment in a line: TRPC4 cation channel opening, retest – cell-based, Fluo4 calcium, HEK293 TRPC4beta/mu-opioid, duplicates, 10 µM, confirmation (AID 2426;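 active means fluorescence ratio normalized to control raised more than 50% in primary screen plus both repeat runs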). Conditions: Fluo4 calcium fluorescence, at 10 µM; active compounds read high.
Assay [2] relates to transient receptor potential cation channel C4 beta (TRPC4), mouse. Nature of the assay: TRPC4 cation channel opening, second retest – cell-based, second round, Fluo4, HEK293 TRPC4beta/mu-opioid, 1 µM, confirmation (AID 2461;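 active means primary screen active and over 50% activation in each of two duplicate runs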). The note with it: Fluo4 calcium fluorescence, at 1 µM; active compounds read high.
Assay [3] relates to TRPC4 (transient receptor potential cation channel C4 beta), mouse. Nature of the assay: potentiation of DAMGO EC20 TRPC4 response – cell-based, second round, Fluo-4, HEK293 TRPC4beta/mu-opioid, 1 µM, confirmation (AID 2554). Conditions: DAMGO EC20, Fluo-4 calcium flux, at 1 µM; active compounds read high.
Assay [4] relates to TRPC4 beta (transient receptor potential cation channel C4), mouse. Nature of the assay: potentiation of DAMGO EC20 TRPC4 response – cell-based, Fluo-4, HEK293 TRPC4beta/mu-opioid, confirmation (AID 2555;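 active means primary screen hit whose calcium fluorescence ratio, in both repeats, exceeds the weak agonist control mean by 3 SD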). Conditions: DAMGO EC20, Fluo-4 calcium flux, at 10 µM; active compounds read high.
Assay [5] addresses Short transient receptor potential channel 4 (Mus musculus) (UniProt Q9QUQ5). The experiment in a line: blockers of DAMGO-evoked TRPC4 calcium flux – cell-based, Fluo4, HEK293 TRPC4beta/mu-opioid, confirmation (AID 2636;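 active means calcium signal cut by more than 3 SD below the full-agonist control yet still positive, in both repeats and the earlier primary screen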). Conditions: at 10 µM; active compounds read high.
Assay [6] has the same target. Nature of the assay: blockers of DAMGO-evoked TRPC4 calcium flux – cell-based, second round, Fluo4, HEK293 TRPC4beta/mu-opioid, 1 µM, confirmation (AID 2637;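 active means calcium signal ratio cut to more than 3 SD under the fully stimulated control mean yet still positive, in both repeats and the primary screen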;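 on inhibition: percent of integrated ratio relative to wells lacking test compound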). Conditions: at 1 µM; active compounds read high.
For assay [7] the target is unchanged. The experiment in a line: calcium entry via TRPC4 opening agents – cell-based, HEK293 TRPC4/mu-opioid, Fluo-4 calcium, dose response (AID 434937;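 active means primary screen activator hit with a dose response curve and TRPC4 channel activation at any tested dose; inactive means no activation, no dose response, or not a primary hit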).
For assay [8] the target is unchanged. The experiment in a line: potentiation of DAMGO-evoked TRPC4 calcium signal – cell-based, HEK293 TRPC4/mu-opioid, Fluo-4 calcium, EC20 DAMGO, dose response (AID 434941;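 active means earlier screen potentiator hit that boosts the TRPC4 ion channel at some dose, with a dose response; inactive means no potentiation, no dose response, or not a prior hit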;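 further: calcium entry triggered by an EC20 dose of DAMGO at the co-expressed mu-opioid receptor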).
Assay [9] has the same target. Nature of the assay: block of DAMGO-driven TRPC4 calcium entry – cell-based, HEK293 TRPC4/mu-opioid, Fluo-4 calcium, dose response (AID 434942;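 active means primary screen inhibitor hit that blocks the TRPC4 channel at some tested dose, yielding a dose curve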).
The target in assay [10] is Short transient receptor potential channel 6 (Mus musculus) (UniProt Q61143). Nature of the assay: TRPC6 blockade by TRPC4 inhibitor hits – cell-based, HEK293, membrane potential dye, duplicate, selectivity assay for TRPC4 inhibitor project, confirmation (AID 434948;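 active means active in primary screen and both duplicates, each dropping signal beyond three positive-control SD with fluorescence still positive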). Conditions: HEK293 TRPC6, membrane potential dye fluorescence, at 10 µM, stimulated with maximal-effect acetylcholine; active compounds read high.
Sequence of Short transient receptor potential channel 6 (Mus musculus) (Q61143 whole entry, looked up): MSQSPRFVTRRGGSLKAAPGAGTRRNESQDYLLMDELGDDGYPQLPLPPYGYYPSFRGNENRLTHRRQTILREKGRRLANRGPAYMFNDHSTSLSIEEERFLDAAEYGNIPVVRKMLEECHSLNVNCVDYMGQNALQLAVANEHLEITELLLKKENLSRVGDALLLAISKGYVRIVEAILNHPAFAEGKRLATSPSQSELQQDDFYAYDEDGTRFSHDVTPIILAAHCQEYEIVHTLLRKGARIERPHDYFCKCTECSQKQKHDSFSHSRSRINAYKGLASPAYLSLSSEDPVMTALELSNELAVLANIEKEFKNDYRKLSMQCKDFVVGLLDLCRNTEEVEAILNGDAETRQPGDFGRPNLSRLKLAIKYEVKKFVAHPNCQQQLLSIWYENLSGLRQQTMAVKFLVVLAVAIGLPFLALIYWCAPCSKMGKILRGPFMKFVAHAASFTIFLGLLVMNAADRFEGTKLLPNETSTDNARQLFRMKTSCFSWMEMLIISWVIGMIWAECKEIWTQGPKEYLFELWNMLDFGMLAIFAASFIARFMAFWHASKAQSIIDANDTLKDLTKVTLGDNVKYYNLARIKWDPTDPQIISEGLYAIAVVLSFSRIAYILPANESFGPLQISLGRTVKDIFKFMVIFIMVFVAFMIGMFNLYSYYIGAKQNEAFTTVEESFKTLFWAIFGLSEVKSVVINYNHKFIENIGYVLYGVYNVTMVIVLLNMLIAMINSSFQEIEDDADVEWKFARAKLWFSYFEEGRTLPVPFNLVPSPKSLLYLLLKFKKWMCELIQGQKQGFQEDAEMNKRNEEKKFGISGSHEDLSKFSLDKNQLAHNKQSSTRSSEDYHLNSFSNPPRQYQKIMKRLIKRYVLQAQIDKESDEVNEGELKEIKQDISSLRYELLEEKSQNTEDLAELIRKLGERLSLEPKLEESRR

Assay [11] has the same target. The experiment in a line: TRPC6 opening by TRPC4 activator hits – cell-based, HEK293, membrane potential dye, duplicate, selectivity assay for TRPC4 activator project, confirmation (AID 434950;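 active means membrane potential signal rise above negative control mean plus 3 SD in both duplicates, also active in the earlier TRPC4 screen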). Conditions: HEK293 TRPC6, membrane potential fluorescence, at 10 µM; activation: active compounds read high; outcome: activation.
The target is the same in assay [12]. The experiment in a line: positive modulators of mouse TRPC6 channel – HEK293 cells, membrane potential dye, duplicate, selectivity assay for TRPC4 potentiator project, confirmation (AID 434952;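 active means compound raising the membrane signal above positive-control mean plus 3 SD in both repeats, and a primary screen hit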). Conditions: HEK293 TRPC6, membrane potential dye fluorescence, at 10 µM, maximal acetylcholine added after compound; active compounds read high.
Assay [13] addresses Short transient receptor potential channel 4 (Mus musculus) (UniProt Q9QUQ5). The experiment in a line: calcium flux activators in TRPC4/5HT1a cells, counter-screen for TRPC4 activator project, cell-based, second counter screen, HEK293 TRPC4/5HT1a, Fluo-4 (AID 434977;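 active means calcium signal rise above buffer-control mean plus 5 SD in both duplicates, and also a hit in the primary screen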). Conditions: Fluo-4 calcium flux, at 10 µM; active compounds read high.
Assay [14] can be described thus: serotonin-gated TRPC4 signal block – cell-based, second counter screen, HEK293 TRPC4/5HT1a, Fluo-4, counter-screen for TRPC4 inhibitor project, confirmation (AID 434978;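 active means primary screen active whose calcium signal fell more than 3 SD beyond the full-serotonin control mean in both duplicate plates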;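 further: serotonin given first at submaximal then at maximal dose after compound preincubation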). The note with it: Fluo-4 calcium flux, at 10 µM, serotonin added to trigger calcium flux; active compounds read high.
Assay [15] deals with TRPC4 (mouse), co-expressed with 5HT1a in HEK293. The experiment in a line: enhancement of serotonin-evoked TRPC4 response – cell-based, second counter screen, HEK293 TRPC4/5HT1a, Fluo-4, counter-screen for TRPC4 potentiator project, confirmation (AID 434979;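 active means signal rise over 3 SD above mean of control wells given weak agonist, in both repeats and first screen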). The note with it: Fluo-4 calcium flux, at 10 µM, serotonin added at its EC20 dose; active compounds read high.
The nature of assay [16]: nonspecific calcium rise without TRPC4 – cell-based, HEK293 mu-opioid receptor line, counter-screen for TRPC4 activator project, confirmation (AID 449723;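 active means hit in primary screen, with calcium signal over 5 SD above buffer well mean in both duplicates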;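 further: counter screen cells carry the mu-opioid receptor alone and lack TRPC4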). Conditions: HEK293 mu-opioid cells, Fluo-4 calcium fluorescence, at 10 µM; active compounds read high.
Assay [17] can be described thus: nonspecific potentiation of DAMGO calcium response – cell-based, HEK293 mu-opioid receptor line, counter-screen for TRPC4 allosteric potentiator project, confirmation (AID 449724;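 active means calcium signal rise more than 3 SD above the low-dose agonist control mean, in both duplicate plates and the primary screen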;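 further: HEK293 cells carrying mu-opioid receptor only with no TRPC4 channel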). Conditions: HEK293 mu-opioid receptor cells, Fluo-4 calcium flux, at 10 µM, compound added before EC20 DAMGO stimulus; active compounds read high.

Sequence of Short transient receptor potential channel 4 (Mus musculus) (Q9QUQ5 whole entry, looked up): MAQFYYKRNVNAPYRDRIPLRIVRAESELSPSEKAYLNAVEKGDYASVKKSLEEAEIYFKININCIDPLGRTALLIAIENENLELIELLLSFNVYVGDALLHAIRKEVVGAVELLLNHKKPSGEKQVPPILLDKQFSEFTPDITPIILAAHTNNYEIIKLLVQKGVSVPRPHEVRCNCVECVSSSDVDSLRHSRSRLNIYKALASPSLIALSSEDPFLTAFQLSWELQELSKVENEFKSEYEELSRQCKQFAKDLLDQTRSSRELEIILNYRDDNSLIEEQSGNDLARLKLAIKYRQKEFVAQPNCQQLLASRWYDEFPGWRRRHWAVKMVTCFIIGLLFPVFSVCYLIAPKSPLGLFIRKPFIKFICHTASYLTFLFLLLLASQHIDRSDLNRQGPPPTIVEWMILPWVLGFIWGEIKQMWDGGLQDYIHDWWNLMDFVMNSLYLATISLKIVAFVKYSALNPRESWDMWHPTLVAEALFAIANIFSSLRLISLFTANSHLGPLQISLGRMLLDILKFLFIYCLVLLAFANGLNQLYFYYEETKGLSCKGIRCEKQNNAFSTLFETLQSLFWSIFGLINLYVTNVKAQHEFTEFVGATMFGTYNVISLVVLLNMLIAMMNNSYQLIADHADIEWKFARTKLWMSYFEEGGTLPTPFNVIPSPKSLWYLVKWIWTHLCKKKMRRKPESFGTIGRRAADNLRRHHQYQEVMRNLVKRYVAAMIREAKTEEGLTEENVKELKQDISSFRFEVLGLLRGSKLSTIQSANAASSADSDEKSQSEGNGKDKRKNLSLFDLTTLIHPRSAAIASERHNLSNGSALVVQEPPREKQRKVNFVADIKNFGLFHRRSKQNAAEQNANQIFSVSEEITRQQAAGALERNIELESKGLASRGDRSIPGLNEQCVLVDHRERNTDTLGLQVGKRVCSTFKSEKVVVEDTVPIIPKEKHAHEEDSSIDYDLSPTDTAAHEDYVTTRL

Take `COc1ccc(Cl)c2sc(N(CCN(C)C)C(=O)CCS(=O)(=O)c3ccc(C)cc3)nc12`: the outcome in [1], in assay [2], in assay [4], in assay [5], in assay [6] and in assay [7] was inactive. The result in assay [8], in assay [9], in assay [10], in [11], in assay [12] and in [13] was inactive. The result in [14], in [15], in [16] and in [17] was inactive. Also, in assay [3], the potentiation is 12% (active).

In the case of `CN1CCN(c2ccc(Cl)cc2NC(=O)CC2OC(=O)c3ccccc32)CC1` (stereo not drawn), the outcome in assay [1], in assay [2], in assay [5], in assay [6], in assay [7] and in assay [8] was inactive. Moreover, the outcome in assay [9], in assay [10], in [11], in [12], in assay [13] and in [14] was inactive. Moreover, the outcome in [16] and in assay [17] was inactive. In addition, the potentiation in assay [3] was 33% (active); in assay [4] it was 33% (active); in assay [15], 24.4% (active).

As to `CCOC(=O)C(CCCCCOc1ccc([N+](=O)[O-])cc1)C(=O)OCC`, the outcome in [1], in [2], in assay [3], in assay [5], in assay [6] and in assay [7] was inactive. The outcome in assay [8], in [9], in assay [10], in [11], in [12] and in assay [13] was inactive. Also, the result in assay [14], in [15], in assay [16] and in assay [17] was inactive. Further, in assay [4], the potentiation is 10% (active).

On to `CCN1CCN(c2nc(C)c3c(n2)CC(C)CC3=O)CC1` (stereo not drawn), for which the result in assay [1], in [2], in assay [3], in assay [4], in [5] and in assay [6] was inactive. The result in assay [7], in assay [8], in assay [9], in [10], in [11] and in assay [12] was inactive. Besides, the result in [13], in [14], in [16] and in assay [17] was inactive. In assay [15], the potentiation is 8.12% (active).

Turning to `CC[n+]1c(/C=C/Nc2ccccc2)sc2ccccc21`, the outcome in assay [1], in assay [2], in assay [3], in assay [4], in [5] and in assay [6] was inactive. For the same molecule, the result in [7], in [8], in [9], in assay [10], in assay [11] and in assay [12] was inactive. In addition, the outcome in assay [13], in assay [14], in assay [15], in assay [16] and in assay [17] was inactive.

Consider `CCOc1ccc2ccccc2c1/C=N/NC(=O)c1cc(C)[nH]n1`, for which the result in assay [1], in assay [2], in [3], in assay [4], in [5] and in [6] was inactive. The result in assay [7], in assay [8], in [9], in assay [10], in assay [11] and in assay [12] was inactive. Besides, the outcome in assay [13], in assay [14], in assay [15], in assay [16] and in assay [17] was inactive.

For the molecule `CN1CCN(NC(=O)Nc2cc(Cl)cc(Cl)c2)CC1`, the outcome in [1], in [2], in assay [3], in assay [5], in assay [6] and in assay [7] was inactive. In addition, the result in assay [8], in assay [9], in assay [10], in assay [11], in [12] and in assay [13] was inactive. Besides, the outcome in assay [14], in assay [15], in assay [16] and in assay [17] was inactive. Moreover, the potentiation in assay [4] is 29% (active).

In the case of `CCOC(=O)C1NN=C(C(=O)c2ccccc2)C1c1ccc(Cl)cc1` (stereo not drawn), the result in assay [1], in assay [2], in [3], in assay [4], in assay [5] and in assay [6] was inactive. In addition, the result in assay [7], in [8], in assay [9], in [10], in [11] and in assay [12] was inactive. Moreover, the result in assay [13], in assay [14], in assay [15], in [16] and in assay [17] was inactive.

In the case of `C=CCn1c(SCCN2CCOCC2)nc2c1c(=O)[nH]c(=O)n2C`, the outcome in assay [1], in assay [2], in assay [3], in assay [4], in assay [5] and in [6] was inactive. Also, the outcome in assay [7], in assay [8], in assay [9], in assay [10], in assay [11] and in assay [12] was inactive. In addition, the result in assay [13], in assay [14], in assay [16] and in assay [17] was inactive. For the same molecule, the potentiation in [15] was 35.7% (active).

`Cc1ccc(CN(C(=O)c2cc(=O)c3cc(Cl)c(C)cc3o2)C2CCS(=O)(=O)C2)cc1` (stereo not drawn): the result in assay [1], in [2], in assay [3], in assay [4], in [5] and in [6] was inactive. Besides, the result in assay [7], in [8], in assay [9], in assay [10], in assay [11] and in [12] was inactive. The result in [13], in assay [14], in assay [16] and in [17] was inactive. In addition, the potentiation in assay [15] is 64% (active).

`COc1cc(/C=C2\C(=N)N3N=C(S(C)(=O)=O)SC3=NC2=O)ccc1OC(=O)c1cccs1`: the outcome in assay [1], in assay [2], in assay [3], in assay [4], in assay [6] and in assay [7] was inactive. In addition, the result in [8], in assay [9], in assay [10], in [11], in assay [12] and in assay [13] was inactive. Moreover, the outcome in assay [14], in assay [15], in [16] and in [17] was inactive. Moreover, the inhibition in assay [5] is 86% (active).

Regarding `COC(=O)[C@H](Cc1ccccc1)NC(=O)c1ccc2ccccc2n1`, the outcome in [1], in assay [2], in assay [3], in [5], in [6] and in assay [7] was inactive. The outcome in assay [8], in assay [9], in assay [10], in assay [11], in assay [12] and in [13] was inactive. Further, the outcome in assay [14], in assay [16] and in assay [17] was inactive. The potentiation was 81% (active) in [4] and 59.7% (active) in assay [15].

As to `Oc1ccccc1-c1cc(-c2ccco2)[nH]n1`, the result in [1], in assay [2], in assay [3], in assay [4], in assay [5] and in assay [6] was inactive. For the same molecule, the outcome in [7], in assay [8], in [9], in assay [10], in assay [11] and in [12] was inactive. The outcome in assay [13], in assay [14], in assay [15], in assay [16] and in assay [17] was inactive.

Consider `CCCNc1nc2ccccc2n2c(C)nnc12`, for which the outcome in [1], in [2], in assay [3], in assay [4], in assay [7] and in assay [8] was inactive. Moreover, the result in [9], in [10], in assay [11], in [12], in assay [13] and in assay [14] was inactive. In addition, the outcome in [15], in assay [16] and in assay [17] was inactive. Moreover, the results for the inhibition in assay [5] and in assay [6] were 73% (active) and 39% (active), respectively.
